Results: PubChem BioAssay (EPA / NIEHS)
Results filed as inconclusive are left out. Activity calls are given as the source filed them. Rule for the calls: active = hit-call score of the fitted dose curve at least 0.9, where 1 is the maximum; inconclusive = response in the unintended direction; inactive = score below 0.9.

These molecules were tested on rat Monoamine Oxidase, MAO-A, Peripheral (MAOAP), gene 29253 (assay: NVS_ENZ_rMAOAP: NovaScreen (NVS) Enzymatic Assay for rat Monoamine Oxidase, MAO-A, Peripheral (MAOAP) (AID 2283237)).
Description: NVS_ENZ_rMAOAP is a biochemical, single-readout assay that uses extracted gene-proteins from Rat liver mitochondrial membranes in a tissue-based cell-free assay. Measurements were taken 1.17 hours after chemical dosing in a 96-well plate.NVS_ENZ_rMAOAP is one of one assay component(s) measured or calculated from the NVS_ENZ_rMAOAP assay. It is designed to make measurements of enzyme activity, a form of enzyme reporter, as detected with scintillation counting signals by Lysate-based radiodetection technology.Data from the assay component NVS_ENZ_rMAOAP was analyzed into 1 assay endpoint. This assay endpoint, NVS_ENZ_rMAOAP, was analyzed in the positive analysis fitting direction relative to DMSO as the negative control and baseline of activity. Using a type of enzyme reporter, loss-of-signal activity can be used to understand changes in the enzymatic activity as they relate to the gene Maoa. Furthermore, this assay endpoint can be referred to as a primary readout, because this assay has produced multiple assay endpoints where this one serves a enzymatic activity function. To generalize the intended target to other relatable targets, this assay endpoint is annotated to the oxidoreductase intended target family, where the subfamily is monoamine oxidase.
Binding assays used specific radioligands (tritiated, iodinated) with non-radioactive competitive displacement ligands in agonist or antagonist protocols (as indicated) and various reference compounds and inhibitors to titrate specific binding to receptors and transporters. Most enzyme assays (CYPs, kinases, phosphatases, proteases, HDACs) used recombinant protein and specific substrates (fluorescence mostly, some colorimetric and radioactive) and inhibitors, followed by a biochemical separation of substrate and product. All assays for the biochemical HTS were initially run in duplicate at a single concentration (10 uM for CYP450 assays and 25 uM for all others). […] Each assay was run with positive and negative controls, and concurrent controls on every plate. The follow-up (secondary) screen tested active chemical-pairs in concentration series, as well as a few additional assays not tested in the primary screen, some selected negative inactives, and several cases re-run in the concentration series for confirmatory purposes.

How did the AC50 turn out when `CCc1cc(SCc2sc(-c3ccc(C(F)(F)F)cc3)nc2CN2CCN(c3ccc(OC)cc3)CC2)ccc1OCC(=O)O` was run?
Its AC50 is 25 µM (active).

For `O=Cc1ccccc1C=O`, which outcome is on record?
The outcome was “inactive”.

For `CC(C)C(=O)Nc1ccc([N+](=O)[O-])c(C(F)(F)F)c1`, which AC50 is on record?
Its AC50 is 10.4 µM (active).

With `Nc1cccc(N)c1` as the molecule, how does the outcome read?
Its outcome is “inactive”.

For `CCCN(CCC)c1c([N+](=O)[O-])cc(C(F)(F)F)c(N)c1[N+](=O)[O-]`, which outcome is on record?
Its outcome is “inactive”.

How did the AC50 turn out when `O=c1c(O)c(-c2ccc(O)c(O)c2)oc2cc(O)cc(O)c12` was run?
The AC50 was 17.2 µM (active).

How did the AC50 turn out when `Oc1ccc2c(c1)-c1ccccc1C2` was run?
Its AC50 is 4.45 µM (active).

`O=NO` was tested. Which AC50 did it give?
The AC50 was 33.9 µM (active).

Which AC50 does the source give for `NCc1cccc(C2CCN(C(=O)c3ccc(C#Cc4ccccc4F)o3)CC2)c1` here?
Its AC50 is 3.57 µM (active).

With `CCN(CC)CCNc1ccc(CNC=O)c2sc3ccc(OC)cc3c(=O)c12` as the molecule, how does the AC50 read?
The AC50 was 9.35 µM (active).

With `CCOC(=O)COc1cc(-n2ncc(C(F)(F)F)c(C)c2=O)c(F)cc1Cl` as the molecule, how does the outcome read?
Its outcome is “inactive”.

How did the outcome turn out when `C[C@]12CC[C@@H]3c4ccc(O)cc4CC[C@H]3[C@@H]1CCC2=O` was run?
The outcome was “inactive”.

`CSC(=O)c1cccc2nnsc12` was tested. Which outcome did it give?
Its outcome is “inactive”.

Which AC50 does the source give for `Nc1ccc2c(c1)C(=O)c1ccccc1C2=O` here?
Its AC50 is 6.14 µM (active).

How did the outcome turn out when `c1ccc2[nH]c(-c3cscn3)nc2c1` was run?
Its outcome is “inactive”.

With `O=c1ccc2ccccc2o1` as the molecule, how does the AC50 read?
Its AC50 is 6.56 µM (active).

`CCCOc1sc(C(=O)N2CCC(c3cc(CN)ccc3F)CC2)c(C)c1Br` was tested. Which AC50 did it give?
Its AC50 is 2.6 µM (active).

Which outcome does the source give for `O=C(O)c1cccc(C(=O)O)c1` here?
Its outcome is “inactive”.

`CNS(=O)(=O)c1cc(C(=O)N2CCC(CCN3C4CCC3CC(n3c(C)nc5ccccc53)C4)(c3cccc(F)c3)CC2)c(Cl)cc1F` (stereo not given) was tested. Which outcome did it give?
Its outcome is “inactive”.

`CCn1nc(C)c2c1C(=O)NCC(c1ccc(O)cc1)=N2` was tested. Which AC50 did it give?
Its AC50 is 5.25 µM (active).

With `COc1ccc2cc(S(=O)(=O)N[C@H](CC(=O)N[C@H](Cc3ccc(CN4[C@H](C)CCC[C@@H]4C)cc3)C(=O)N(C)C(C)C)c3ccc4c(c3)OCO4)ccc2c1` as the molecule, how does the AC50 read?
The AC50 was 36 µM (active).

With `Oc1ccc2ccccc2c1` as the molecule, how does the AC50 read?
Its AC50 is 12.9 µM (active).

With `N=C(N)c1ccc(OCCCCCOc2ccc(C(=N)N)cc2)cc1` as the molecule, how does the AC50 read?
Its AC50 is 0.504 µM (active).

With `Cc1cc(CCN2CCN(c3nsc4ccccc34)CC2)cc2c1NC(=O)CC2(C)C` as the molecule, how does the outcome read?
The outcome was “inactive”.

Which outcome does the source give for `Cc1c(C(=O)O)c(O)cc2c1C(=O)c1c(O)c([C@@H]3O[C@H](CO)[C@@H](O)[C@H](O)[C@H]3O)c(O)c(O)c1C2=O` here?
The outcome was “inactive”.

`COCCOCCOC` was tested. Which AC50 did it give?
Its AC50 is 39.7 µM (active).

Which outcome does the source give for `O=C(O)CC(O)C(=O)O` (stereo not given) here?
The outcome was “inactive”.

For `CC(C)(c1ccc(O)cc1)c1ccc(O)cc1`, which outcome is on record?
The outcome was “inactive”.

How did the outcome turn out when `CCCOC(=O)NCCCN(C)C` was run?
The outcome was “inactive”.

With `CC[C@H](C)C(=O)O[C@H]1C[C@H](O)C=C2C=C[C@H](C)[C@H](CC[C@@H](O)C[C@@H](O)CC(=O)O)[C@H]21` as the molecule, how does the outcome read?
Its outcome is “inactive”.

`Fc1ccccc1[C@@H](F)COC1CCC(Nc2ncnc3[nH]ncc23)CC1` (stereo not given in full) was tested. Which outcome did it give?
The outcome was “inactive”.

For `CCCCCCCC=O`, which outcome is on record?
The outcome was “inactive”.

For `CCCCCCc1ccc(O)cc1O`, which AC50 is on record?
Its AC50 is 25 µM (active).

`Nc1cccc2c(N)cccc12` was tested. Which AC50 did it give?
The AC50 was 25 µM (active).

How did the AC50 turn out when `O=c1c(-c2ccc(O)cc2)coc2cc(O)cc(O)c12` was run?
Its AC50 is 3.49 µM (active).

For `NCC1(Cc2noc(=O)[nH]2)CCCCC1`, which outcome is on record?
The outcome was “inactive”.

Which outcome does the source give for `CCCCC(CC)C(=O)OCCOCCOCCOC(=O)C(CC)CCCC` (stereo not given) here?
Its outcome is “inactive”.

`CN1CCN(Cc2cc(-c3ccc4[nH]c(=O)oc4c3)co2)[C@@H](c2ccc(F)cc2)C1` was tested. Which AC50 did it give?
Its AC50 is 18.2 µM (active).

How did the AC50 turn out when `CN(C)c1ccc(N=NS(=O)(=O)O)cc1` was run?
The AC50 was 21.1 µM (active).

With `Oc1cc2ccccc2c2ccccc12` as the molecule, how does the AC50 read?
The AC50 was 3 µM (active).
